Among all 340,000 compounds or so, about 6,200 (1.8%) were called active. Another 10% or so got no clear call; they are omitted. Calls follow the shape of the dose curve; as a rule, active = well fitted activation curve with a large enough effect; inconclusive = small, poorly fitted or top-dose-only effect; inactive = no such curve, though single readings can be large or run the other way. This excerpt belongs to a sample that is enriched for actives.
Assay: A quantitative high throughput screen for small molecules that induce DNA re-replication in SW480 colon adenocarcinoma cells. Also: nearly all actives have a fitted effect of over 55% in size. As to re-replication activation: % of control where 0% means no effect.
Details: Hoechst DNA content imaging, 48 h; series mostly up to 46.1 µM
In short: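 DNA re-replication was detected as more nuclei of elevated Hoechst intensity after 48 hr exposure to compound (23 nL pinned per well of 250 cells).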
Potency is read from the fitted curve at half-maximal effect.

Potency, active:
CNC(=S)NNC(=O)c1oc2nc(-c3ccccc3)cc(-c3ccco3)c2c1N 14.6 µM
CN(C)c1ccc(Nc2c3c4c(cccc4n(C)c2=O)C(=O)c2ccccc2-3)cc1 7.31 µM
COc1ccc(C(CCN(Cc2ccc(OC)c(OC)c2)C(=O)CCl)c2ccccc2)cc1 (stereo not drawn) 23.1 µM
O=C(NC1=CC(=O)c2ccccc2C1=O)c1ccccc1 5.8 µM
CCCSc1nc2sc3c(c2c(=O)n1-c1ccc(OC)cc1)CCN(C)C3 1.84 µM
COc1ccc2c(c1OC)C(=O)OC2Nc1nc(-c2ccccc2)cs1 (stereo not drawn) 6.51 µM
CCN(CC)c1ccc(C(=O)N/N=C/c2ccc(N3CCOCC3)cc2)cc1 18.4 µM
CN(C)S(=O)(=O)c1cccc(-c2nn(-c3ccccc3)cc2/C=C2\SC(=S)N(CC(=O)O)C2=O)c1 16.4 µM
Cc1cc(C2=NNC(=Nc3ccc(S(=O)(=O)N4CCOCC4)cc3)SC2)c(C)n1CC1CCCO1 (stereo not drawn) 3.66 µM
Oc1ccccc1C1=NN(c2ccccc2)C(c2ccccc2)C1 (stereo not drawn) 8.2 µM
Cc1nnc(N/N=C/c2ccccn2)[nH]c1=O 1.3 µM
O=C(NCCCn1ccnc1)c1cc(-c2ccccc2)on1 7.31 µM
CCOc1ccc(N/C=C/C(=O)c2cc(OC)c(OC)c(OC)c2)cc1 0.58 µM

Potency, inactive:
COc1cc(NC(=O)c2[nH]cnc2C(N)=O)cc(C(=O)Nc2cccc(C(F)(F)F)c2)c1
CC(C)(C)OC(=O)CNC(=O)c1[nH]cnc1C(=O)N[C@@H](CCCCN)C(=O)OC(C)(C)C
CN(C)/C=C/C(=O)c1cnc2sccn2c1=O
Cc1cc(C)nc(Nc2cc([N+](=O)[O-])ccc2C)n1
COc1cc(OC)cc(-c2c(C#Cc3ccsc3)c3cc(-c4ccc(SC)cc4)ccc3n2C)c1
CC1CCN(C2=NC(=O)/C(=C/c3ccc(O)cc3)S2)CC1
COc1cccc(CC(=NO)c2cccc(OC)c2)c1
Oc1cccc(CCc2ccccn2)c1
O=C1COc2ccc(C(=O)COC(=O)CCOc3ccccc3)cc2N1
COc1ccc(C(=O)NCC(=O)N/N=C/c2cccnc2)cc1
O=C(C(Cl)Cl)N1CCN(c2ccccn2)CC1
Cn1c(N)c(C(=O)COC(=O)c2ccc3ccccc3c2)c(=O)n(C)c1=O
COc1ccc(NC(=O)CSc2nc3ccccc3c(=O)n2C)cc1
CC(NC(=O)c1ccccc1F)c1cccc2ccccc12 (stereo not drawn)
CC[C@]12c3[nH]c4ccc(OC)cc4c3CCN1C(=O)C(CC(=O)NCCN1CCOCC1)C[C@@H]2C(=O)N1CCN(C(=O)C2CC2)CC1 (stereo partly drawn)
Cc1csc(NC(=O)c2ccc(C)s2)n1
Cc1nc(N)sc1-c1ccccc1
Cc1ccsc1C(=O)N/N=C/c1ccc([N+](=O)[O-])cc1
CC1=CC(=NNS(=O)(=O)c2ccc([N+](=O)[O-])cc2)CC(C)(C)C1
Cc1ccc2[nH]c(=O)c(CC(=O)O)c(-c3ccccc3)c2c1
Cc1ccc(CC(=O)Nc2ccc(S(=O)(=O)N3CCOCC3)cc2)cc1C
Cc1ccc(/C=N/NC(=S)NC2CCCCC2)o1
CCC(=O)Nc1ccc(C(=O)N2CCN(C(=O)c3ccco3)CC2)cc1
Cc1ccc(NC(=O)c2csc3c2CCCC3)cc1
CCOc1cc(-c2cc(-c3ccc(NC(C)=O)cc3)nc(N)c2C#N)ccc1O
CNC(=S)NNC(=O)c1sccc1OCc1ccccc1
COC(=O)Cc1c(-c2[nH]c3ccccc3c2CC(=O)OC)[nH]c2ccccc12
COc1ccc(N2CCN(C(CNS(=O)(=O)c3ccc(C)cc3)c3ccccc3)CC2)cc1 (stereo not drawn)
N#CCCN(C(=O)COC(=O)c1ccc2c(c1)OCCO2)c1ccccc1
Nc1nc(-c2ccccc2)cc(-c2ccccc2)n1
COc1ccc(C(=O)N[C@H](C(=O)NCc2ccccc2)C(C)C)cc1
COc1ccc(/C=C/C(=O)OCC(=O)NC2CCCCCC2)cc1OC
O=C(c1cccs1)N1CCCC(c2nc(-c3ccc(F)cc3)no2)C1 (stereo not drawn)
CCCCOc1ccc(C(=O)NN2CCN(C)CC2)cc1
O=C(NCCC1CCCCN1S(=O)(=O)c1ccc(F)cc1)C(=O)NC1CC1 (stereo not drawn)
CCOC(=O)CCC(NC(=O)c1ccc(CNc2nc3cc(C(F)(F)F)ccc3nc2C(=O)OCC)cc1)C(=O)OCC (stereo not drawn)
Cc1cc(C(=O)COc2ccc(Br)cc2F)c(C)n1C1CC1
Cc1nc(SCc2ccc(F)cc2)c([N+](=O)[O-])[nH]1
N#Cc1c(C(F)(F)F)cc(-c2ccc(Cl)cc2)nc1SCC(=O)O
CC(CN1CCC(n2nccc2NC(=O)C2CCCC2)CC1)c1ccccc1 (stereo not drawn)
CCCn1nc(NS(=O)(=O)c2ccccc2)c2cc3cc(C)ccc3nc21
Cc1c[n+]([O-])ccc1[N+](=O)[O-]
COc1ccc2ccccc2c1/C=N/NC(=O)c1cc(C)[nH]n1
O=C(Nc1ccc(N2CCOCC2)cc1)c1cccc(S(=O)(=O)N2CCOCC2)c1
Cc1ccc(NC(=O)COC(=O)C2CC2)cc1S(=O)(=O)N1CCOCC1
O=C(NCCCN1CCOCC1)c1cn(-c2ccccc2)nc1-c1ccc(F)cc1
C#CCOCCOCCOCCNc1nc(N2CCOCC2)nc(N2CCN(C(=O)[C@H](Cc3ccc(O)cc3)n3cc(CCO)nn3)CC2)n1
N#Cc1cccc(NC(=O)COC(=O)c2ccccc2C(=O)c2ccc(Cl)c([N+](=O)[O-])c2)c1

re-replication activation, inactive:
O=C(Cc1ccc(NC(=O)C2CCCN(C(=O)C3CCCCC3)C2)cc1)Nc1cccc(C(=O)N2CCCCC2)c1 (stereo not drawn) 5.52% [at 9.22 µM]
COc1ccc(S(=O)(=O)N2C[C@H]3CON(C)[C@H]3C[C@H]2c2cccc(Br)c2)cc1 -5.21% [at 9.22 µM]
